The list is not random: actives were taken first. Their share in the collection is about 5.3%.
VACV mCherry inh = inhibitors of vaccinia virus infection (mCherry reporter signal) | Vaccinia virus mCherry reporter infection, fluorescence | Potency, µM (titrated, usually from 36.5 µM), most hits filed as inhibitors | 310,000 compounds, 0.63% hits; calls by dose curve; tested in A549 cells; note: nearly all actives have a fitted effect of over 35% in size
VACV Venus inh = vaccinia inhibition (Venus reporter). 330,000 compounds, 0.46% hits. Potency, µM (doses to about 36.5 µM), usual class: inhibitors. AID 720580. Vaccinia virus Venus reporter expression, fluorescence; calls by dose curve; tested in A549 cells; note: nearly all actives have a fitted effect of over 30% in size
HCV inh = blocks hepatitis C virus; 340,000 compounds, 3.4% hits; AID 651820; Potency, µM (titrated, usually from 41.8 µM), most hits filed as inhibitors; Huh7.5.1 HCVcc-Cre infection, luciferase reporter, 44 h; active = well fitted inhibition curve with a large enough effect; inconclusive = small, poorly fitted or top-dose-only effect, or another doubt; inactive = no such curve, though single readings can be large or run the other way
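A cell-based infection assay in which seeded cells (1,000 per well) receive test compound after 4 h, are inoculated with HCVcc-Cre at approximately 0.5 moi, and are incubated 44 h before luminescence detection.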
FMDV inh = foot and mouth disease virus antiviral activity. FMDV antiviral cell-based qHTS. Potency, µM (highest dose often 57.9 µM), usual class: inhibitors. 410,000 compounds, 1.2% hits; calls by dose curve; tested in HEK293T cells; note: read-out not given here; nearly all actives have a fitted effect of over 45% in size
Marburg entry inh = Marburg virus entry inhibition. Marburg virus pseudotyped entry inhibition, cell reporter. Potency, µM (doses to about 37.8 µM), most hits filed as inhibitors. 300,000 compounds, 1.8% hits. AID 540276; calls by dose curve; tested in HEK293 cells
LASV entry inh = blocks Lassa virus binding to or entry into cells; Lassa virus pseudotype entry inhibition, cell reporter; 300,000 compounds, 1.2% hits; Potency, µM (series often up to 37.9 µM), usual class: inhibitors; calls by dose curve; tested in HEK293 cells; note: nearly all actives have a fitted effect of over 50% in size
Numbers stand for hits.

`N#Cc1cccc(NC(=O)N2CCC3(CC2)CCN(C(=O)c2cnccn2)CC3)c1` gave FMDV inh inactive.
For CCOC(=O)c1cccc(C2=CC(=O)C[C@H](c3ccc(OC)c(OC)c3)C2)c1 the results were VACV mCherry inh inactive, VACV Venus inh inactive, HCV inh 13µM and FMDV inh 40µM.
For CC1=NN(c2ccc(C)cc2)C(=O)/C1=C\C=C\c1ccccc1 the results were VACV mCherry inh inactive, VACV Venus inh inactive, HCV inh inactive, FMDV inh 28.2µM, Marburg entry inh inactive and LASV entry inh inactive.
`CC/C(=N/Nc1ccc(Cl)cc1)c1cnnc(SC)n1` gave VACV mCherry inh inactive, VACV Venus inh inactive, HCV inh inactive, FMDV inh inactive, Marburg entry inh inactive and LASV entry inh inactive.
For COc1cc(/C=C(/C(=O)c2cccs2)c2nc3ccccc3[nH]2)cc(OC)c1O the results were HCV inh 10µM, FMDV inh 14µM, Marburg entry inh inactive and LASV entry inh inconclusive.
`Cc1nn(C)cc1NC(=O)CCSc1nc(-c2ccco2)cc(C(F)(F)F)n1` gave VACV Venus inh inactive, HCV inh 11µM, FMDV inh inactive, Marburg entry inh inconclusive and LASV entry inh inactive.
CC(=O)Nc1ccc(S(=O)(=O)Nc2cccc(-c3nc4ccccc4o3)c2)cc1 was read as HCV inh 13µM, FMDV inh inactive, Marburg entry inh inconclusive and LASV entry inh inconclusive.
`CCOc1ccc(NC(=O)Cn2cc(C(=O)c3ccc(CC)cc3)c(=O)c3cc(C)ccc32)cc1` gave VACV mCherry inh inactive, VACV Venus inh inactive, FMDV inh inactive, Marburg entry inh inactive and LASV entry inh inactive.
Screening Nc1nc(Nc2ccccc2)nc(NC2CCCCC2)c1[N+](=O)[O-] returned VACV mCherry inh inconclusive, VACV Venus inh inconclusive, HCV inh 10µM, FMDV inh inactive, Marburg entry inh inconclusive and LASV entry inh inconclusive.
For CN(C)c1ccc(/C=C/c2ccnc3c(N)cccc23)cc1 the results were VACV mCherry inh inactive and VACV Venus inh inactive.
For O=C(C[n+]1cccc(Br)c1)c1cc(Cl)ccc1Cl the results were VACV mCherry inh inactive and VACV Venus inh inactive.
For O=P1(O)Oc2c(-c3ccccc3)cc3ccccc3c2-c2c(c(-c3ccccc3)cc3ccccc23)O1 the results were Marburg entry inh inactive.
`C[C@@H]1C=CC(=O)O[C@@H]1c1ccc(Cl)cc1` gave VACV mCherry inh inconclusive, VACV Venus inh 3.5µM, HCV inh inactive and FMDV inh 28µM.
For Cc1cc(NC(=O)CSc2nc(-c3cccc(F)c3)nc3c2c(=O)n(C)c(=O)n3C)no1 the results were VACV mCherry inh inactive, VACV Venus inh inactive, FMDV inh inactive and LASV entry inh inactive.
CO[C@H]1[C@H](NC(=O)c2ccco2)c2ccccc2C12CCN(Cc1cccn1-c1ccccn1)CC2 was read as VACV mCherry inh inactive, VACV Venus inh inactive and FMDV inh inactive.
`CCc1nc(SCc2ccc(Br)cc2)n[nH]1` gave VACV mCherry inh inactive, VACV Venus inh inactive, HCV inh inactive, FMDV inh inactive, Marburg entry inh inconclusive and LASV entry inh inactive.
For Cc1cccc2cc(CN(Cc3ccccc3)Cc3nnnn3Cc3ccccc3)c(=O)[nH]c12 the results were VACV mCherry inh inactive and VACV Venus inh inactive.
CCOc1nc(Nc2ccc(OC)c(Cl)c2)nc(N2CCN(c3ccc(OC)cc3)CC2)n1 was read as VACV Venus inh inactive, HCV inh 10µM, FMDV inh inactive, Marburg entry inh inconclusive and LASV entry inh inconclusive.
For Cc1cccnc1CN1CCN(C(=O)c2cc(COc3ccc4ncccc4c3)on2)CC1 the results were VACV mCherry inh inconclusive, VACV Venus inh inactive, HCV inh 4µM, FMDV inh 13µM, Marburg entry inh inconclusive and LASV entry inh inconclusive.
For O=C(Nc1ccn(CCCNCc2ccccc2)c(=O)n1)OCc1ccccc1 the results were VACV mCherry inh inactive, VACV Venus inh inconclusive, HCV inh 0.56µM and FMDV inh inactive.
`O=C(CCl)N1c2ccccc2SCC1c1ccccc1` (centres undefined) gave VACV mCherry inh inactive, VACV Venus inh inactive, HCV inh inconclusive, FMDV inh 28.2µM, Marburg entry inh inconclusive and LASV entry inh inconclusive.
Screening COc1ccccc1OCC(=O)NCCCN1CCOCC1 returned VACV mCherry inh inactive, VACV Venus inh inactive, HCV inh inactive, FMDV inh inactive, Marburg entry inh inactive and LASV entry inh inactive.
Screening O=S(=O)(c1ccc(F)cc1)N1CCN(c2nc(-c3cccs3)nc3ccccc23)CC1 returned VACV mCherry inh inactive and VACV Venus inh inactive.
Screening O=C(Nc1ncccn1)c1cc(-c2ccc(F)cc2)nc2ccccc12 returned VACV mCherry inh inactive, VACV Venus inh inactive, HCV inh inactive, FMDV inh 31.6µM, Marburg entry inh inactive and LASV entry inh inactive.
For CCN1CCN(c2ncc(C(=O)Nc3cc(Cl)ccc3OC)c3ccccc23)CC1 the results were VACV mCherry inh inconclusive, VACV Venus inh inconclusive, HCV inh inconclusive, FMDV inh inactive, Marburg entry inh 2µM and LASV entry inh inconclusive.
Screening O=C(Cc1ccc(Cl)cc1)NCCc1c[nH]c2ccccc12 returned HCV inh inactive and FMDV inh inactive.
`O=C(NCc1ccco1)/C(=C/c1cccc(C(F)(F)F)c1)c1nc2ccccc2[nH]1` gave VACV mCherry inh inactive, VACV Venus inh inactive, HCV inh 15.8µM, FMDV inh inactive, Marburg entry inh inconclusive and LASV entry inh inconclusive.
`CC1CCCCN1C(=O)Cc1ccc(Cl)cc1` (centres undefined) gave VACV mCherry inh inactive, VACV Venus inh inactive, HCV inh inactive, FMDV inh inactive, Marburg entry inh inactive and LASV entry inh inactive.
COc1ccc(-c2cc(C(=O)Nc3ccc(S(=O)(=O)Nc4ncccn4)cc3)c3ccccc3n2)cc1 was read as HCV inh inactive and FMDV inh inactive.
For COc1cccc(OC)c1C(=O)Nc1cc(C)nn1-c1nc2ccccc2[nH]1 the results were VACV mCherry inh inactive, VACV Venus inh inactive, HCV inh 11µM, FMDV inh inactive, Marburg entry inh inconclusive and LASV entry inh 11µM.
Cc1ccc2nc(NC(=O)C3CCCN(S(=O)(=O)c4cccc5nsnc45)C3)sc2c1 (centres undefined) was read as VACV mCherry inh inactive, VACV Venus inh inactive, HCV inh 11µM, FMDV inh inactive, Marburg entry inh inconclusive and LASV entry inh inconclusive.

Source: PubChem BioAssay
